Screening data deposited in PubChem BioAssay by National Center for Advancing Translational Sciences (NCATS).
DT40 TDP1 CPT: qHTS for Inhibitors of human tyrosyl-DNA phosphodiesterase 1 (TDP1): qHTS in cells in presence of CPT; AID 686979, 2013; chicken DT40 Tdp1-/-;hTDP1 cells + 20 nM CPT, ATP luminescence, 48 h; Potency, µM (top dose mostly 46.2 µM), for inactives: top-dose activity change, negative = growth inhibition, hits mostly inhibitors; 420,000 tested, 12% active; further: nearly all actives have a fitted effect of over 55% in size
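Cell growth measured by CellTiter-Glo luminescence after a minimum 48 h, 37 C compound exposure with 20 nM CPT in Tdp1-knockout DT40 cells stably expressing hTDP1, seeded 400/well; qHTS titration format.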
KAT2A inh: qHTS Assay for Inhibitors of GCN5L2; Histone acetyltransferase KAT2A (Homo sapiens), Q92830; GCN5L2 HAT assay, ThioGlo1 CoA-SH fluorescence; Potency, µM (titrated, usually from 58.9 µM), without a hit: at the top dose activity change, negative = inhibition, hits mostly inhibitors; 390,000 tested, 0.21% active; AID 504327, 2011
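Fluorescence readout, Ex340nm/Em540nm: ThioGlo1 (50uM final) reacts with free CoA thiol released as 20nM GCN5L2 acetylates H3(1-25) peptide (75uM) using acetyl-CoA (70uM). Compound and enzyme sat 15 min beforehand; 20 min room-temperature reaction.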
TDP1 cell noCPT: qHTS for Inhibitors of human tyrosyl-DNA phosphodiesterase 1 (TDP1): qHTS in cells in absence of CPT; DT40 Tdp1-/- hTDP1 cells, no CPT, ATP luminescence, 48 h; Potency, µM (top dose mostly 46.2 µM), for the others: at the highest dose activity change, negative = growth inhibition, most hits filed as inhibitors; 420,000 tested, 15% active; further: nearly all actives have a fitted effect of over 55% in size
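No-CPT arm: Tdp1-/-;hTDP1 DT40 cells (400/well) plus compounds, incubated ≥48 hr at 37 °C. Readout CellTiter-Glo luminescence.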
PLK1 PBD block: qHTS for Inhibitors of PLK1-PDB (polo-like kinase 1 - polo-box domain): Primary Screen. Serine/threonine-protein kinase PLK1 (Homo sapiens), P53350. Plk1 PBD binding of FITC phosphopeptide, fluorescence polarization. Potency, µM, without a hit: max response, negative = inhibition, hits mostly inhibitors. 360,000 tested, 2.8% active; further: series mostly up to about 57 µM; nearly all actives have a fitted effect of over 65% in size
VDR inh: Inhibitors of the vitamin D receptor (VDR): qHTS; Vitamin D3 receptor (Homo sapiens), P11473; Potency, µM, without a hit: max response, negative = inhibition, most hits filed as inhibitors; 400,000 tested, 0.93% active; AID 504847, 2011; VDR-SRC2-3 peptide fluorescence polarization, 2 h
Target sequence (P11473 whole entry, looked up): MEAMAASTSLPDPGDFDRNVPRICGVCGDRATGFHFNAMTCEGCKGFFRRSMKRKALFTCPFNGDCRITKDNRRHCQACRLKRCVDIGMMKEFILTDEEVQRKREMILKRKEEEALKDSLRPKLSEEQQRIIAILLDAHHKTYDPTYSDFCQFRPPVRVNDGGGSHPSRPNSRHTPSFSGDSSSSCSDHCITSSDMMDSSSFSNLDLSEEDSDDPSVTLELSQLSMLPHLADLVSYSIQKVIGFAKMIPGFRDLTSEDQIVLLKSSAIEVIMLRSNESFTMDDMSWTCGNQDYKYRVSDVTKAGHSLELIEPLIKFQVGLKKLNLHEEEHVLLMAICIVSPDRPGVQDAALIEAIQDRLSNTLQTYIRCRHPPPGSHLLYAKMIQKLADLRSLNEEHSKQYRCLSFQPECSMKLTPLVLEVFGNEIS
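Compounds are added to VDR with labelled SRC2-3 coactivator peptide and held 2 h at room temperature. Inhibition of the VDR–peptide interaction is then read as a change in fluorescence polarization.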
TDP1 inh: qHTS Assay for Inhibitors of Tyrosyl-DNA Phosphodiesterase (TDP1); Tyrosyl-DNA phosphodiesterase 1 (Homo sapiens), Q9NUW8; recombinant TDP1, AlphaScreen DNA substrate cleavage; Potency, µM (series often up to 130 µM), inactives show at the highest dose activity change, negative = inhibition, actives largely listed as inhibitors; 350,000 tested, 0.28% active; AID 485290, 2010; further: nearly all actives have a fitted effect of over 40% in size
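AlphaScreen read-out: signal falls as enzyme removes the 3' tyrosine-FITC from a 5'-biotinylated DNA oligo (15 nM, 5 min, RT). Enzyme was E. coli-made recombinant Tdp1 at 1 nM, exposed to compound for 15 min beforehand; beads 10 ug/ml, 10 min.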
An asterisk follows results filed as active; ! = a repeat was not active; [ ] = dose if it differs, or a comment. In the library only some 18% were active in any assay of this set; here they are far more common. The call rests on the fitted dose curve; in most records, active means well fitted curve in the direction sought with a large enough effect; inconclusive means small, poorly fitted or top-dose-only effect, or another doubt; inactive means no such curve, though single readings can be large; an effect the other way counts as inactive or inconclusive. On the % scale 0 is the no-effect control and ±100 the full control effect; potency means the concentration at half of the fitted maximal effect.

CC1=C(C#N)C(Nc2cccc(C)n2)(C(F)(F)F)C(=O)N1 (stereo not given) was read as DT40 TDP1 CPT -1%, KAT2A inh -3%, TDP1 cell noCPT 0%, PLK1 PBD block -4%, VDR inh -5% and TDP1 inh 5%.
Screening Cc1ccc(NC(=O)CN(C)C(=O)COc2cc(F)ccc2[N+](=O)[O-])cc1 returned DT40 TDP1 CPT 11%, KAT2A inh -4%, TDP1 cell noCPT -13%, PLK1 PBD block -10%, VDR inh -12% and TDP1 inh 3%.
For CC(C)(C)c1ccc(S(=O)(=O)N2CC(C(=O)O)Oc3ccc(Cl)cc32)cc1 (stereo not given) the results were DT40 TDP1 CPT 6%, KAT2A inh -9%, TDP1 cell noCPT 12%, PLK1 PBD block inconclusive and VDR inh -20%.
For COc1cc(C(=O)NC2CCN(CC(=O)Nc3cccc(C)c3C)CC2)cc(OC)c1OC the results were DT40 TDP1 CPT 18µM*, KAT2A inh 10%, TDP1 cell noCPT inconclusive, PLK1 PBD block 27µM* and VDR inh -20%.
CCCNC(=O)CCc1c(C)nc2nc(C)nn2c1C was read as DT40 TDP1 CPT 1%, KAT2A inh 5%, TDP1 cell noCPT 7%, PLK1 PBD block -3%, VDR inh 3% and TDP1 inh -2%.
For Cn1c(=O)c2c(nc(N3CCOCC3)n2Cc2ccc(Br)cc2)n(C)c1=O the results were DT40 TDP1 CPT 10µM*, KAT2A inh -7%, TDP1 cell noCPT 21µM* and VDR inh -5%.
Screening CN(C)S(=O)(=O)c1ccc(N2C(=O)CC2(/C=C/c2ccccc2)C(=O)NC2CCCC2)cc1 (stereo not given) returned DT40 TDP1 CPT inconclusive, KAT2A inh -8%, TDP1 cell noCPT inconclusive, PLK1 PBD block 1%, VDR inh -2% and TDP1 inh 3%.
For CC(C)c1ccc(Cn2ccc3c4c(N)nc(NC5CC5)nc4ccc32)cc1 the results were DT40 TDP1 CPT 4.7µM*, KAT2A inh inconclusive, TDP1 cell noCPT 3.3µM*, VDR inh 0% and TDP1 inh 14%.
`COc1cccc(Cn2c(=O)n(Cc3ccco3)c(=O)c3oc4ccccc4c32)c1` gave DT40 TDP1 CPT inconclusive, KAT2A inh -4%, TDP1 cell noCPT 23µM*, VDR inh -3% and TDP1 inh 3%.
For Cc1cccc(S(=O)(=O)Nc2nc3ccccc3nc2NCC2CCCO2)c1 (stereo not given) the results were DT40 TDP1 CPT -10%, KAT2A inh 2%, TDP1 cell noCPT 2%, PLK1 PBD block -11%, VDR inh -9% and TDP1 inh 1%.
CCCc1nc2ccccc2c(=O)n1/N=C/c1ccccc1O was read as DT40 TDP1 CPT inconclusive, KAT2A inh -5%, TDP1 cell noCPT -22%, PLK1 PBD block 0%, VDR inh 11% and TDP1 inh 7%.
CN(NS(=O)(=O)c1ccc([N+](=O)[O-])cc1)c1ccccc1 was read as DT40 TDP1 CPT 3%, TDP1 cell noCPT -6% and PLK1 PBD block 3µM*.
For CCCN[C@H]1CCc2nc(N)sc2C1 the results were DT40 TDP1 CPT inconclusive, KAT2A inh 1%, TDP1 cell noCPT 17µM*!, PLK1 PBD block -7% and VDR inh -21%.
For COC(=O)c1ccc(CN2[C@H](C(=O)OC)C[C@@]3(O)[C@@H](O)[C@@H](O)[C@@H](O)C[C@@H]23)cc1 the results were DT40 TDP1 CPT inconclusive, KAT2A inh -24%, TDP1 cell noCPT 1%, PLK1 PBD block -4%, VDR inh -22% and TDP1 inh 3%.
CC(C)[C@H](NC(=O)[C@@H](Cc1c[nH]c2ccccc12)NC(=O)[C@H](Cc1ccc(O)cc1)NC(=O)[C@@H](N)CC(=O)O)C(=O)N[C@H](Cc1c[nH]c2ccccc12)C(=O)N[C@H](Cc1c[nH]c2ccccc12)C(=O)N[C@@H](CCCCN)C(N)=O was read as KAT2A inh -2%, VDR inh -1% and TDP1 inh 10%.
`Cc1nc2ccccc2nc1/C=C/c1ccc(N(C)C)cc1` gave DT40 TDP1 CPT 0.5µM* and TDP1 cell noCPT 0.5µM*.
`COc1ccccc1-c1cc(C(=O)Nc2c(C)nn(Cc3ccc(Cl)cc3)c2C)no1` gave DT40 TDP1 CPT 21µM*, KAT2A inh -3%, TDP1 cell noCPT 21µM*, VDR inh -11% and TDP1 inh 5%.
`CCc1nc2c(OCc3cc(Cl)cc(Cl)c3)cccn2c1N(C)C(=O)CC(C)C` gave DT40 TDP1 CPT 26µM*, TDP1 cell noCPT inconclusive and PLK1 PBD block -11%.
`O=S(=O)(c1cccs1)N1CN(Cc2ccccc2)c2nc3ccccc3nc21` gave DT40 TDP1 CPT inconclusive, KAT2A inh -14%, TDP1 cell noCPT inconclusive, PLK1 PBD block -3%, VDR inh 8% and TDP1 inh 8%.
Screening CN1CCc2c(sc3c2C(=O)NC(c2cn(Cc4ccccc4)c4ccccc24)N3)C1 (stereo not given) returned DT40 TDP1 CPT 21µM*, KAT2A inh -17%, TDP1 cell noCPT 23µM*, PLK1 PBD block 2%, VDR inh -4% and TDP1 inh 6%.
`COCCNC(=O)c1cccc(-n2c(C)nc3cccnc32)c1` gave DT40 TDP1 CPT -3%, KAT2A inh -4%, TDP1 cell noCPT -13%, VDR inh 1% and TDP1 inh 0%.
CCc1ccc(C(=O)COC(=O)c2ccccc2OC)cc1 was read as DT40 TDP1 CPT -2%, KAT2A inh -10%, TDP1 cell noCPT 8%, PLK1 PBD block -1%, VDR inh -2% and TDP1 inh -5%.
`COc1ccccc1-n1c(=O)[nH]c2c(C(N)=O)nc(-c3cccnc3)nc21` gave DT40 TDP1 CPT inconclusive, KAT2A inh -14%, TDP1 cell noCPT 21µM*, PLK1 PBD block -9% and VDR inh -12%.
`COc1cccc(C(=O)COC(=O)c2cc(-c3cccs3)nc3ccccc23)c1` gave DT40 TDP1 CPT inconclusive, KAT2A inh 1%, TDP1 cell noCPT 16µM* and VDR inh -10%.
For O=C1CCN(CCc2ccccc2)CCN1[C@H](COc1ccccc1)c1ccccc1 the results were DT40 TDP1 CPT 15µM*, KAT2A inh -7%, TDP1 cell noCPT 14µM*, PLK1 PBD block -5% and VDR inh -12%.
